Screening results as filed in PubChem BioAssay.
JMJD2A Tudor inh – inhibitors of human JMJD2A Tudor domain | O75164 | AlphaScreen JMJD2A-Tudor / H3K4me3 peptide binding | Potency, µM (top dose mostly 114 µM), for inactives: at the highest dose activity change, negative = inhibition, actives largely listed as inhibitors | actives 4.4% (n = 390,000) | AID 504339; note: % is set by controls: 0 for no effect and ±100 for the full control effect; nearly all actives have a fitted effect of over 50% in size
HP1b binding inh – blocks HP1-beta chromodomain binding to methylated histone tails; AlphaScreen HP1-beta / biotin-H3K9me3 peptide binding; Potency, µM (titrated, usually from 114 µM), for inactives: at the highest dose activity change, negative = inhibition, usual class: inhibitors; actives 0.56% (n = 390,000); AID 540317; note: nearly all actives have a fitted effect of over 70% in size
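AlphaScreen: HP1-beta (50 nM) preformed 30 min with biotin-H3(1-18)K9me3 peptide (50 nM) in PBS pH 7.4, 0.01% Tween-20. Compound added for 30 min at RT, then streptavidin donor/nickel chelate acceptor beads (10 ug/mL) for 30 min.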
L3MBTL1 block – L3MBTL1 (human) inhibition | actives 0.66% (n = 230,000) | Potency, µM (doses to about 57.1 µM), without a hit: at the highest dose activity, negative = inhibition, actives largely listed as inhibitors | Q9Y468 | AlphaScreen L3MBTL1–H3K9me1 peptide binding; note: % is set by controls: 0 for no effect and ±100 for the full control effect; nearly all actives have a fitted effect of over 60% in size
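L3MBTL1 (50 nM) pre-complexed 30 min with biotinylated H3(1-15)K9me1 peptide (75 nM), then compounds added for 30 min at room temperature; AlphaScreen streptavidin donor/nickel chelate acceptor beads (10 ug/mL final) read after 30 min dark incubation.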
VDR inhibitor – inhibitors of human vitamin D receptor; actives 0.93% (n = 400,000); Potency, µM, for inactives: max response, negative = inhibition, actives largely listed as inhibitors; VDR-SRC2-3 peptide fluorescence polarization, 2 h; note: % is set by controls: 0 for no effect and ±100 for the full control effect
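Measured by FP: displacement of SRC2-3 coactivator peptide from VDR by library compounds, following a two-hour ambient incubation.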
PLK1 PBD block – blocks phosphopeptide binding to human PLK1 polo-box domain. Plk1 PBD binding of FITC phosphopeptide, fluorescence polarization. actives 2.8% (n = 360,000). Potency, µM, without a hit: max response, negative = inhibition, hits mostly inhibitors. P53350; note: series mostly up to about 57 µM; % is set by controls: 0 for no effect and ±100 for the full control effect; nearly all actives have a fitted effect of over 65% in size
BAZ2B block – BAZ2B (human) inhibition | Potency, µM (titrated, usually from 114 µM), without a hit: top-dose activity change, negative = inhibition, most hits filed as inhibitors | actives 4.4% (n = 360,000) | AlphaScreen BAZ2B-H3K14Ac peptide displacement | Q9UIF8; note: % is set by controls: 0 for no effect and ±100 for the full control effect; nearly all actives have a fitted effect of over 60% in size
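AlphaScreen displacement: compounds (up to 110uM) incubated 30 min at room temperature with a preformed 50 nM BAZ2B/50 nM biotinylated H3K14Ac peptide complex in PBS pH 7.4 with Tween-20. Donor and acceptor beads at 10 ug/mL final added, 20 min light-protected before reading.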
* marks the source's active call; other numbers are inactive results; ? = inconclusive; nt = no result given; ! = not active in a repeat; [ ] = another dose, or the depositor's remark. Most compounds without a hit are left out; they make up all but 6.9% or so of the library. Calls come from the whole dose curve; as a rule, active = well fitted curve in the direction sought with a large enough effect; inconclusive = small, poorly fitted or top-dose-only effect, or another doubt; inactive = no such curve, though single readings can be large; an effect the other way counts as inactive or inconclusive. Potency is the fitted concentration of half-maximal effect.

SMILES	JMJD2A Tudor inh	HP1b binding inh	L3MBTL1 block	VDR inhibitor	PLK1 PBD block	BAZ2B block
CCOC(=O)c1c(NC(=O)Cn2nc(C(F)F)cc2C(F)F)sc(C)c1C	-1%	27%	nt	-10%	-3%	2%
CCCCNCC#CCOc1cc(C)ccc1C(C)C	22µM*	-3%	91%	0%	4%	?
O=C(CCc1ccc(Oc2cc([N+](=O)[O-])cc([N+](=O)[O-])c2)cc1)N1CCCCCC1	40µM*	?	?	?	-12%	25µM*
COC(=O)c1sccc1NC(=O)c1cccc(OC)c1	?	55%	nt	?	19µM*	34%
Cc1ccc(C(=O)N/C(=C\c2ccc(-c3ccccc3[N+](=O)[O-])o2)C(=O)NCCCN2CCOCC2)cc1	?	0%	nt	?	27µM*	?
O=C(Nc1ccc(Nc2ccccc2)cc1)Nc1ccccc1Cl	?	?	-22%	12%	-7%	20µM*
S=c1[nH]c2ccccc2n1Cc1ccccc1	?	?	-1%	?	8.4µM*	-10%
COC(=O)C1=CN(c2ccc(C(C)(C)C)cc2)C(N)=C(C#N)C1c1ccc(OC)cc1 (stereo not drawn)	nt	nt	nt	nt	-6%	nt
CC(=O)[C@]1(O)Cc2c(O)c3c(c(O)c2[C@@H](O[C@H]2C[C@H](N)[C@H](O)[C@H](C)O2)C1)C(=O)c1c(O)cccc1C3=O	nt	nt	nt	1%	nt	nt
O=C(NCc1ccc2c(c1)OCO2)c1ccc2c(c1)N(Cc1cccc(Cl)c1)C(=O)c1ccccc1S2=O (stereo not drawn)	-4%	23%	nt	6%	nt	0%
Cc1cc(C)nc(SCC(=O)c2ccc([N+](=O)[O-])cc2)n1	79µM*	-33%	-12%	-28%	21µM*	-36%
Cc1cc(C(=O)OCC(=O)NC2CCCC2)c2ccccc2n1	-14%	27%	2%	-1%	-1%	-4%
CCOC(=O)c1sc(NC(=S)NC(=O)CC(C)C)cc1C	3%[11.4 µM]	-17%	-2%	-30%	27µM*	-10%
C#CCOCCOCCOCCNc1nc(N2CCN(C(=O)[C@H](Cc3cc4ccccc4[nH]3)n3cc([C@@H](N)CC(C)C)nn3)CC2)nc(N2CCN(C(=O)[C@H](Cc3cc4ccccc4[nH]3)n3cc([C@@H](N)CC(C)C)nn3)CC2)n1	45µM*	?	?	19%	0%	45µM*
CN1CCO/C1=C(\C(Cl)=C(Cl)Cl)[N+](=O)[O-]	56µM*	23%	21%	-20%	?	50µM*
O=c1cc(CO)oc(CN2CCN(c3ccccc3)CC2)c1O	50µM*	-6%	-2%	-13%	-10%	-31%
Cc1cccc(-n2c(O)c(C=Nc3ccccc3O)c3ccccc3c2=O)n1	-19%	-12%	-12%	-6%	12%	-25%
Cc1cc(=O)[nH]c(SCC(=O)c2ccc(O)c(O)c2)n1	-8%	7%	?	19%	1%	56µM*
CC(=NNC(=S)Nc1cccc(C)c1)c1ccccn1	50µM*	?	nt	?	?	nt
Nc1nc(N)nc(-c2cc(O)ccc2O)n1	-20%	38%	1%	19%	-6%	6%
Nc1cc2c(cc1C(=O)c1ccc(Cl)cc1)OCCO2	50µM*	-56%	nt	-19%	-2%	35µM*
COC(=O)[C@]1(C)N[C@H](c2ccc(SC3CCCCC3)c(OC)c2)[C@@H]2C(=O)N(C)C(=O)[C@@H]21	-11%	42%	-5%	-23%	4%	-3%
Cc1ccc(-n2c(O)c(C=Nc3ccccc3-c3n[nH]c(=S)[nH]c3=O)c3ccccc3c2=O)c(C)c1	45µM*	?	-11%	-3%	27µM*	40µM*
O=[N+]([O-])c1ccccc1C(O)Cc1ccccn1 (stereo not drawn)	-6%	5%	nt	3%	-8%	nt
CCc1ccc(Nc2nnc(-n3nc(C)cc3C)c3ccccc23)cc1	2%	121%	nt	1%	nt	45%
SMILES	JMJD2A Tudor inh	HP1b binding inh	L3MBTL1 block	VDR inhibitor	PLK1 PBD block	BAZ2B block
O=C(O)c1c[nH]c2c([N+](=O)[O-])cccc2c1=O	20µM*	79µM*	nt	-8%	-13%	nt
Cc1ccc(-c2ccc(/C=C/C(=O)c3ccccc3)o2)cc1	-20%	-6%	-12%	-13%	1%	?
CC(NC(=O)c1cccs1)c1n[nH]c(=S)n1C (stereo not drawn)	8.9µM*	-11%	6%	-6%	-8%	5%
O=[N+]([O-])c1cc(-c2nc(-c3ccccc3)no2)ccc1N1CCN(c2ccccc2)CC1	-12%	29%	nt	5%	nt	-2%
CC1=NN(c2ccccc2)C(=O)C1C(=S)SC1CC(=O)NC1=O (stereo not drawn)	nt	nt	nt	nt	11µM*	nt
Cc1ccc2c(=O)c(C(=O)c3ccc(Cl)cc3)cn(CC(=O)Nc3ccc4c(c3)OCCO4)c2n1	-6%	19%	nt	15%	nt	9%[57.1 µM]
O=C(c1ccc2[nH]ccc2c1)N1CCCC(Nc2ccccc2)C1 (stereo not drawn)	-19%	25%	nt	4%	?	?
O=C1c2ccccc2C(=O)N1N(c1ccccc1)c1ccccc1	-33%	-14%	nt	-1%	2%	nt
O=C(NCCCN1CCOCC1)C(=O)N/N=C/c1ccccc1O	28µM*	65%	?	23%	-10%	28µM*
CCOCCCn1c(=N)c(C(=O)NC2CCCC2)cc2c(=O)n3cc(C)ccc3nc21	-4%	31%	nt	-15%	nt	?
O=C(N/N=C/c1ccc(N2CCOCC2)cc1)c1ccncc1	-6%	41%	-1%	-16%	-5%	-1%
Cc1ccc2[nH]cc(C(c3ccccc3)c3ccc(Cl)s3)c2c1 (stereo not drawn)	-26%	29%	nt	-25%	nt	-33%
O=[N+]([O-])c1ccccc1N/N=C1\CC2CC=CC12 (stereo not drawn)	40µM*	18µM*	?	0%	5%	13µM*
Nc1nc(CN2CCN(Cc3ccccc3)CC2)nc(N2CCCc3ccccc32)n1	-21%	14%	-20%	8%	-5%	?
COc1cccc([C@@H]2Oc3ccc(OC)cc3C(=O)[C@H]2O)c1	-9%	34%	12%	-25%	-7%	10%
O=C1CCCN2N=C(SCC(=O)Nc3ccc([N+](=O)[O-])cc3)SC2=N1	56µM*	1%	nt	?	38µM*	-6%
CC1CCCN(CCOCCOc2ccc(Cl)cc2Br)C1 (stereo not drawn)	2µM*	?	-4%	-2%	3%	?
COc1ccccc1C(=O)Nc1nnc(SCc2cc(=O)n3ccc(C)cc3n2)s1	-16%	15%[57 µM]	nt	3%	nt	3%
S=c1nc[nH]c2c1ncn2-c1ccccc1	0.63µM*	15%[57 µM]	nt	3%	-8%	nt
C/C(=N\Nc1nc(C)c(C)s1)c1ccc([N+](=O)[O-])cc1	?	?	-18%	-16%	-24%	35µM*
Nc1cc2c(cc1N)-c1ccccc1C2	8.9µM*	-18%[57 µM]	nt	18%	-12%	nt
O=C(O)C1C2CCC(C2)C1C(=O)NCCc1ccccc1 (stereo not drawn)	4%	29%	11%	5%	4%	-2%
Cc1nnc(NC(=O)c2oc3ccccc3c2C)s1	-7%	28%	nt	-4%	-4%	-4%
